# From PubChem BioAssay (Tox21)
# Results filed as inconclusive are left out. Where a call stands in place of a potency, no number is given. Active and inactive are the calls of the source. The call rests on the fitted dose curve; in most records, active means well fitted inhibition curve with a large enough effect in the signal ratio in the repeat runs (not every such curve was filed as active); inconclusive means weak or mixed curves, or effect the other way; inactive means no such curve, though single readings can be large or run the other way; the % refers to the signal ratio.
# Target: Glucocorticoid receptor (Homo sapiens) (UniProt P04150)
# Assay: qHTS assay to identify small molecule antagonists of the glucocorticoid receptor (GR) signaling pathway (AID 720692)
# Settings: GR-bla HeLa, beta-lactamase FRET ratio, dexamethasone-stimulated, 18 h; series mostly up to 58.5 µM
# How it was run: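 GRE-bla HeLa line, dex-stimulated (5 nM final). Compound exposure 18 h, 37 C. Beta-lactamase FRET read after 2 h RT substrate.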
# Chain of Glucocorticoid receptor (Homo sapiens) (P04150 whole entry, looked up): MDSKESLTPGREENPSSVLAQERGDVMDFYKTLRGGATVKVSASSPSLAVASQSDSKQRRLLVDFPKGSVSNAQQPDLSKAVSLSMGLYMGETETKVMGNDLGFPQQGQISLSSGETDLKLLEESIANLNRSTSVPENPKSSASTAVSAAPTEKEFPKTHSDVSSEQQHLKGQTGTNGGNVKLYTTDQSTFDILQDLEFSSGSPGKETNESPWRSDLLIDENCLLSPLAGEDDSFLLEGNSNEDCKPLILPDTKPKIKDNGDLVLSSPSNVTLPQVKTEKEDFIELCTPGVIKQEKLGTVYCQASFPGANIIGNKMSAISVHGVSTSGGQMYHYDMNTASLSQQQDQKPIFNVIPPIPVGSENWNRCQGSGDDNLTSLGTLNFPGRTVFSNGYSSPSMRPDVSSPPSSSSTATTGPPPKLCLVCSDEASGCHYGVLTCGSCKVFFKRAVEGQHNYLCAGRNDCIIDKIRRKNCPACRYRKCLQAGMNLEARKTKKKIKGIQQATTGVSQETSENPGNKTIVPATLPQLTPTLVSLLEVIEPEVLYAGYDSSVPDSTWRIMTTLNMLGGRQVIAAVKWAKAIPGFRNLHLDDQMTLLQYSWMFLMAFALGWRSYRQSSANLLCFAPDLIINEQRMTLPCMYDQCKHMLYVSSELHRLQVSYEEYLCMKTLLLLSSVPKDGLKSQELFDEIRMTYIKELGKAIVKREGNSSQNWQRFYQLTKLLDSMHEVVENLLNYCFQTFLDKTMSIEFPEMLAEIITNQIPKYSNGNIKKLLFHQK
row,SMILES,Potency
1,CCN1CCCC1CNC(=O)c1cc(S(=O)(=O)CC)ccc1OC (configuration not stated),inactive
2,Nc1nc(NC2CC2)c2ncn([C@@H]3C=C[C@@H](CO)C3)c2n1,inactive
3,CC[C@@H](C)[C@H](N)C(=O)O,inactive
4,CC(=O)O[C@H]1C[C@@H]2CC[C@@H]3[C@H](CC[C@@]4(C)[C@H]3C[C@H]([N+]3(C)CCCCC3)[C@@H]4OC(C)=O)[C@@]2(C)C[C@@H]1[N+]1(C)CCCCC1,inactive
5,O=C1c2c(O)cccc2[C@H]([C@@H]2O[C@H](CO)[C@@H](O)[C@H](O)[C@H]2O)c2cc(CO)cc(O)c21,inactive
6,CC1CCCCN1CCCOC(=O)c1ccccc1 (configuration not stated),inactive
7,N=C(N)n1cccn1,inactive
8,CCc1ncnc2cc(OC)c(OC)cc12,inactive
9,CNCC(=O)N[C@@H](CCCN=C(N)N)C(=O)N[C@H](C(=O)N[C@@H](Cc1ccc(O)cc1)C(=O)N[C@H](C(=O)N[C@@H](Cc1cnc[nH]1)C(=O)N1CCC[C@H]1C(=O)N[C@@H](C)C(=O)O)C(C)C)C(C)C,inactive
10,CC(C)(S)C(=O)N[C@@H](CS)C(=O)O,inactive
11,O=C(O)/C=C/C(=O)Nc1ccc(S(=O)(=O)Nc2nccs2)cc1,inactive
12,CC(C)c1ccc2sc3ccccc3c(=O)c2c1,inactive
